# Compound activity from PubChem.
# Only some compounds are listed: those with a hit (about 1.4% of all), similar ones and a draw of the others.
# LEDGF integ inh: blockers of LEDGF/p75-dependent integrase strand transfer – biochemical, TR-FRET, high throughput, primary screen | 370,000 compounds, 0.64% hits | inhibition, % at 3.7 µM | AID 743269, 2014 | TR-FRET IN-LEDGF/p75 DNA integration, Eu/Cy5;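 active = inhibition above the screen-wide mean plus 3 SD, cut at about 13% in these data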;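 note: signal is the Cy5 over europium emission ratio at 671 and 618 nm; 0% = plate median of compound wells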
# MBD2 inh: inhibitors of MBD2 binding to methylated DNA, primary screen, biochemical, TR-FRET, DNA-binding domain, human | Methyl-CpG-binding domain protein 2 (Homo sapiens), Q9UBB5 | MBD2 binding to methylated oligonucleotide | inhibition, % at 4.4 µM | 370,000 compounds, 0.31% hits | AID 686964, 2013; in the data active = inhibition above about 13%
# UHRF1 MBD2 ctr: UHRF1 methylated DNA binding inhibitors, primary screen, counter-screen for MBD2 inhibitor project, biochemical, TR-FRET, human UHRF1, single concentration; 370,000 compounds, 0.75% hits; AID 687016, 2013; inhibition, % at 4.4 µM; UHRF1 binding to methylated oligo; E3 ubiquitin-protein ligase UHRF1 (Homo sapiens), Q96T88;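 note: UHRF1 SRA domain binding a hemimethylated CpG hairpin DNA probe; 0% = median of test compound wells and 100% = reference inhibitor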
# Target sequence (Q96T88 whole entry, looked up, the tested form may be a part): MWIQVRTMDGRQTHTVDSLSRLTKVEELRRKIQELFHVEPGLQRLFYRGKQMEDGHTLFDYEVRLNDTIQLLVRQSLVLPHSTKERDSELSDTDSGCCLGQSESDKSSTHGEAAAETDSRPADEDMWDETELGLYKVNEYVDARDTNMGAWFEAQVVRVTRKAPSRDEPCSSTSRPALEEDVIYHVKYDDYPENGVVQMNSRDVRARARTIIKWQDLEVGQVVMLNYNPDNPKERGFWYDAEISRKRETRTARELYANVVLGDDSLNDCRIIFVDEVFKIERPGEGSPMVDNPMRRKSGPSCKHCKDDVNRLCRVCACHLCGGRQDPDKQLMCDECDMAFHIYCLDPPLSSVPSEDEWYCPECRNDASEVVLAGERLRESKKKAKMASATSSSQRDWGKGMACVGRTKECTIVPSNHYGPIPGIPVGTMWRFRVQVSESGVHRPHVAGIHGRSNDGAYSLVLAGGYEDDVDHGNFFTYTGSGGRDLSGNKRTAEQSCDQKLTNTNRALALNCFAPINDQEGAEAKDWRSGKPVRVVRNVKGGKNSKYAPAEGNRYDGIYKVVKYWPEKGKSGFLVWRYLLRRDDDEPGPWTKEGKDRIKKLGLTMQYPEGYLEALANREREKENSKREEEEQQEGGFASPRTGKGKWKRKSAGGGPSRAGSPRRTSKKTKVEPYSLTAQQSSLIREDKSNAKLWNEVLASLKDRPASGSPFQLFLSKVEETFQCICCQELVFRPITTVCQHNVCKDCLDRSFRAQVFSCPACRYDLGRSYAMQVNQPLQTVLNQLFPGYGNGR
# CASP6 VEID inh: human caspase-6 inhibitors, primary screen, biochemical, VEID-R110 fluorescence, single point, set 2 | purified caspase-6, Z-VEID-R110 cleavage fluorescence | inhibition, % at 12.5 µM | 350,000 compounds, 0.53% hits;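 active = mean inhibition across replicates at least about 35%, with every replicate also reaching that limit, limit read from the data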;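 note: 0% = median of neutral control wells and 100% = no fluorescence left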
# UHRF1 ctr MBD2: UHRF1 methylated DNA binding inhibitors, counter-screen for MBD2 inhibitor project, biochemical, TR-FRET, human UHRF1; shares compounds with MBD2 inh; UHRF1 binding to methylated oligonucleotide; inhibition, % at 4.4 µM; 1,000 compounds, 25% hits; AID 720530, 2013;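 note: UHRF1 SRA domain binding a labeled hemimethylated CpG hairpin DNA; 0% = vehicle only and 100% = reference inhibitor with vehicle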
# MBD2 confirm: inhibitors of MBD2 binding to methylated DNA, confirmation, biochemical, TR-FRET, DNA-binding domain, human | shares compounds with MBD2 inh | TR-FRET MBD2-DBD binding to methylated oligonucleotide | inhibition, % at 4.4 µM | 1,000 compounds, 26% hits | AID 720531, 2013; in the data active = inhibition above about 14%
# Active calls of the source: *; nt = no result given. Cut-off read from the data, not from the text of the source, unless noted: active = inhibition above about 21%; inactive = the rest.
SMILES,LEDGF integ inh,MBD2 inh,UHRF1 MBD2 ctr,CASP6 VEID inh,UHRF1 ctr MBD2,MBD2 confirm
O=C(O)c1cccc(NC(=S)NC(=O)C(c2ccccc2)c2ccccc2)c1,-0.8,14.4*,-1.5,nt,0.7,5.3
C[C@H](NC(=O)C[C@H]1CC[C@H]2[C@@H](COc3ccc(NC(=O)C4CCOCC4)cc3C(=O)N2C)O1)c1ccccc1,nt,nt,nt,1.9,nt,nt
Cc1ccc(C(=O)N/C(=C\c2ccccc2)C(=O)OCc2ccccc2)cc1,-0.1,13.7*,14.0,nt,5.6,4.2
CC(=O)Nc1ccc(NC(=O)C(C)OC(=O)C2(c3ccc(Cl)cc3)CCCC2)cc1 (configuration not stated),8.9,18.6*,25.1*,2.3,9.7,4.2
COc1ccc(CC(=O)Nc2cccc(S(=O)(=O)N3CCCCC3)c2)cc1,1.4,39.6*,-2.5,0.8,2.2,1.8
CC(C)Oc1ccc(OCCCN2CCCCCC2)cc1,-0.9,5.6,-1.7,nt,nt,nt
O=C(c1ccc(S(=O)(=O)N2CCC(c3nc4ccccc4[nH]3)CC2)cc1)N1CCOCC1,0.5,14.0*,21.7*,nt,6.0,8.7
CCCCOCC1CN(CCCC)S(=O)(=O)c2c(F)cccc2O1 (configuration not stated),-0.5,0.2,1.1,0.6,nt,nt
Cc1ccc(S(=O)(=O)N(C)C[C@H]2Oc3ccc(NC(=O)CCCN(C)C)cc3CC(=O)N([C@H](C)CO)C[C@@H]2C)cc1,nt,nt,nt,0.6,nt,nt
Cc1cc(Br)ccc1NC(=O)CNC(=O)c1cnn(C)c1,4.1,18.3*,1.4,1.2,7.1,2.0
O=c1cc(Nc2cccc(Br)c2)[nH]c(=O)[nH]1,1.4,-2.9,0.2,1.2,nt,nt
O=C(O)c1c2c(nc3ccc(S(=O)(=O)N4CCC(C(=O)NCc5ccccc5)CC4)cc13)CCCC2,0.8,-1.1,-0.2,18.8,nt,nt
OC[C@@H](O)C(O)[C@@H](O)CO (some centres not stated),-0.3,22.3*,12.9,-3.4,6.0,3.2
COc1cccc2c1C(=O)c1c(O)c3c(c(O)c1C2=O)C[C@](O)(C(C)=O)C[C@H]3O[C@@H]1C[C@@H](N)[C@@H](O)[C@@H](C)O1,2.1,111.5*,93.0*,-56.4,100.7*,110.9*
COCCn1c(N)c(N(Cc2ccccc2)C(=O)c2ccc3ccccc3c2)c(=O)[nH]c1=O,9.6,13.3*,26.3*,1.1,5.6,2.2
CC=Cc1ccc2n(c1=O)C[C@H]1[C@H](CO)[C@@H](C(=O)N3CCc4ccccc4C3)N(C(=O)C3CC3)[C@@H]21 (mixture of isomers),nt,nt,nt,2.0,nt,nt
COc1cccc(-c2oc3c(c2C(=O)OCCN2CCCCC2)C(O)CCC3)c1 (configuration not stated),4.2,-2.6,9.4,-0.5,nt,nt
Cc1cccc(NC(=S)Nc2cccc3ccccc23)c1,8.2,-1.9,-4.4,-0.7,nt,nt
Cc1ccc(-c2nc3ccc(C)cn3c2Cc2ccsc2)cc1,-0.8,5.4,13.3,2.8,nt,nt
O=C(Cc1cccs1)N(Cc1cccs1)C1(C(=O)NC2CCCC2)CCCCC1,4.4,13.4*,23.6*,nt,2.5,4.3
Cc1ccc(-c2nc3ccc(C)cn3c2CC2CCCCC2)cc1,2.1,13.4*,21.7*,-8.2,7.0,2.2
COc1ccc(NC(=O)C[C@@H]2C(=O)N(c3ccc(OC)cc3)CC2(C)C)cc1,3.7,40.0*,-2.7,0.3,0.9,5.6
Cn1cc(C(=O)NCC(=O)Nc2ccccc2Br)cn1,-0.3,2.1,0.8,1.7,nt,nt
C[C@H]1CN([C@@H](C)CO)C(=O)c2cc(/C=C/c3ccccc3)cnc2O[C@H]1CN(C)C(=O)Cc1cccnc1,nt,nt,nt,0.2,nt,nt
